p53 reactivator – mutant p53 re-activation in reporter cells. AID 504706. 320,000 tested, 0.063% active. H1299 p53-A138V BP100-luciferase reporter, luminescence, 24 h. Potency, µM (top dose mostly 92.2 µM), for inactives: at the top dose activity change, positive = activation, usual class: activators; further: potency means the concentration at half of the fitted maximal effect; % of control where 0% means no effect; nearly all actives have a fitted effect of over 45% in size
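H1299 (p53-null), stable ts p53-A138V + BP100-Luc; 1000 cells/well, Opti-MEM/10% FBS; cpd 4 pt, 1:5; 24 h, 37 deg C, 5% CO2; detection reagent 10 min RT; luminescence.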
uPA surface inh – inhibitors of cell surface uPA generation; cell surface uPA generation assay, qHTS; Potency, µM (highest dose often 38.3 µM), for the others: at the top dose activity change, negative = inhibition, hits mostly inhibitors; 330,000 tested, 0.31% active; active means well fitted inhibition curve with a large enough effect; inconclusive means small, poorly fitted or top-dose-only effect; inactive means no such curve, though single readings can be large or run the other way; tested in mouse RAW 264.7 cells; further: potency means the concentration at half of the fitted maximal effect; on the % scale 0 is the no-effect control and ±100 the full control effect; nearly all actives have a fitted effect of over 55% in size
Giardia killer – Giardia lamblia killing; Giardia lamblia trophozoite viability; 340,000 tested, 0.15% active; activity change, % at 7.66 µM, hits read low; AID 540267; in the data active means activity change below about -80%; inconclusive means between about -30% and that limit;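 further: parasites exposed to compound for two days anaerobically before the ATP read; on the % scale 0 is the no-effect control and ±100 the full control effect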
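Viability, read as ATP luminescence: trophozoites at 100 cells/well, compound added, 48 hrs anaerobic at 37 deg C, then 15-30 min room-temperature development before reading.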
ClpP mod – qHTS Assay for Activators of ClpP; ATP-dependent Clp protease proteolytic subunit (Bacillus subtilis (strain 168)), P80244; purified B. subtilis ClpP, FRET peptide cleavage, 20 min; Potency, µM (highest dose often 57.5 µM), for the others: at the highest dose activity change, negative = active; 340,000 tested, 1.9% active; active means well fitted falling curve with a large enough effect; inconclusive means small, poorly fitted or top-dose-only effect; inactive means no such curve, though single readings can be large or run the other way; further: potency means the concentration at half of the fitted maximal effect; the source files actives as falling curves though it sought activators and does not explain the sign; nearly all actives have a fitted effect of over 65% in size
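ClpP 10 microg/mL final, pH 8 Tris/KCl buffer with BSA, glycerol, Tween-20; compound pinned in; FRET-FV substrate; RT 20 min; Ex320/Em430; ΔFRET vs ADEP 5.8 microM, DMSO, no enzyme.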
B2AR arrestin – beta2AR (human) beta-arrestin recruitment activity | P07550 | beta-arrestin recruitment to beta2AR, cell-based reporter | Potency, µM (series often up to 46.1 µM), for inactives: at the top dose activation, actives largely listed as activators | 330,000 tested, 0.02% active | AID 492947;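 further: potency means the concentration at half of the fitted maximal effect; 0% = DMSO controls and full agonism = EC100 isoproterenol or metaproterenol; nearly all actives have a fitted effect of over 65% in size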
Mito fusion yeast – blocks mitochondrial division or promotes mitochondrial fusion; S. cerevisiae fusion-defective mutant growth rescue, CellTiterGlo 48 h; Potency, µM (series often up to 46.1 µM), without a hit: top-dose growth rescue (activation), hits mostly activators; 320,000 tested, 0.23% active; AID 485298; further: potency means the concentration at half of the fitted maximal effect; % of control where 0% means no effect; nearly all actives have a fitted effect of over 45% in size
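Yeast fusion mutant, YPEG (non-fermentable carbon), compound, 48 h at 37C non-permissive; CellTiterGlo added, 10 min RT, luminescence read. Rescued growth = division inhibition.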
* hit, by the source's call; ? = inconclusive; nt = no result given; ! = repeats disagree. An excerpt weighted towards active compounds, which were near 2.1% of everything screened. Unless noted, the call rests on the fitted dose curve; in most records, active means well fitted curve in the direction sought with a large enough effect; inconclusive means small, poorly fitted or top-dose-only effect, or another doubt; inactive means no such curve, though single readings can be large; an effect the other way counts as inactive or inconclusive.

SMILES	p53 reactivator	uPA surface inh	Giardia killer	ClpP mod	B2AR arrestin	Mito fusion yeast
COc1ccc(-c2csc3ncnc(N4CCN(c5cccc(Cl)c5)CC4)c23)cc1	-13.6%	11.2µM*	-3.6	-27.8%	-0.5%	1.1%
COc1ccc(C=C2SC(=O)NC2=O)cc1OC	nt	-8.2%	-5.2	nt	nt	nt
O=c1c([N+](=O)[O-])cc(C(F)(F)F)cn1Cc1c(Cl)cccc1Cl	9.3%	-5.8%	-90.8*	-4.4%	-0.3%	8.3%
CCn1c2c(c3cc(OCC(C)C)ccc31)CCCC2=O	-6.5%	13.7%	3.3	28.2µM*	0.0%	14.1%
COc1ccc2c(c1)cc1c(=O)n(CC(=O)NC3CCCCC3)nc(C)n12	nt	nt	nt	-8.1%	nt	nt
COc1cccc(/C=N/n2c(N)c(S(=O)(=O)c3cccs3)c3nc4ccccc4nc32)c1OC	-16.5%	nt	-13.8	2.82µM*	-0.3%	1.6%
COc1ccc(NC(=O)CN(C)S(=O)(=O)c2ccc(Cl)cc2)c([N+](=O)[O-])c1	27.2%	nt	2.0	1.0%	-0.4%	0.7%
Cc1ccc(N=c2c([N+](=O)[O-])nn(-c3ccccc3)n2O)c(C)c1	?	nt	?	-0.6%	0.2%	12.9%
COc1cc2c(cc1NC(=O)CSc1ccccc1)oc1ccccc12	22.0%	2.1%	4.5	-18.8%	-0.1%	28.6%
O=C(CSc1nc(-c2ccccc2)c(-c2ccccc2)[nH]1)N1CCN(S(=O)(=O)c2ccccc2)CC1	-0.2%	-4.4%	0.5	28.2µM*	0.1%	0.0%
CC(=O)Nc1sc(C)c(C)c1C(=O)OCC(=O)N(C)C1CCS(=O)(=O)C1 (configuration not stated)	-7.5%	-5.1%	0.7	35.5µM*	-0.6%	-1.7%
CCS(=O)(=O)Nc1ccc(-c2cc(-c3ccccc3)c3cc(C)ccc3n2)cc1	-12.5%	-2.0%	?	17.8µM*	-0.8%	-37.1%
C=CCn1c(SCC(=O)NC2CCCCC2)nnc1-c1cccnc1	nt	-3.2%	-4.1	-4.0%	0.2%	4.5%
O=C(Nc1nc2cc(Cl)ccc2s1)C1CCCN(S(=O)(=O)c2cccc3cccnc23)C1 (configuration not stated)	2.3%	12.6µM*	-24.4	-8.9%	-0.1%	4.3%
Cn1cc([N+](=O)[O-])c(C(=O)Nc2ccc3nc(-c4ccccc4)[nH]c3c2)n1	22.4µM*	-9.0%	3.3	?	-0.5%	-3.1%
Cc1cc(C(C)C)n2c(nc3ccccc32)c1C#N	-0.6%	nt	nt	nt	0.0%	27.3%
COc1ccc(CCNC(=O)COC(=O)CCC(=O)c2ccc(F)cc2)cc1OC	4.1%	nt	-4.8	31.6µM*	0.0%	-4.4%
CCOC(=O)C1CCCN(CC(=O)Nc2c(C(=O)OC)[nH]c3ccc(Cl)cc23)C1 (configuration not stated)	-2.4%	-1.6%	-6.6	-20.8%	-0.3%	25.7%
Cc1ccccc1NC(=O)CN1C(=O)NC(C)(c2ccc3c(c2)OCO3)C1=O (configuration not stated)	4.2%	2.9%	-3.0	15.8µM*	0.5%	-2.4%
COC(=O)Cc1c[nH]c2cccc(OCC(O)CN(Cc3ccc([N+](=O)[O-])cc3)C(C)(C)C)c12 (configuration not stated)	-5.7%	7.5%	2.0	-1.8%	-0.7%	-13.6%
COc1ccc(-c2oc3ccc(-c4cc(OC)c(OC)c(OC)c4)cc3c2-c2ccc(OC)cc2)cc1	nt	1.0%	?	4.3%	nt	nt
Brc1ccc(-c2csc3ncnc(-n4nnc5ccccc54)c23)cc1	-0.6%	7.6%	-10.4	-28.0%	-4.4%	12.6µM*
CCOc1nc(-c2ccccc2)ccc1-c1noc(-c2cccs2)n1	4.7%	nt	0.2	25.1µM*	-0.6%	-0.7%
Cc1c(O)c2c(c(C(=O)/C=C/c3ccccc3)c1O)OC(C)(C)C=C2	nt	nt	nt	-1.5%	nt	nt
COc1ccccc1C1NC(c2ccc3c(c2)OCO3)=CC(c2cc(Br)ccc2O)N1 (configuration not stated)	nt	nt	5.7	-15.6%	nt	nt
SMILES	p53 reactivator	uPA surface inh	Giardia killer	ClpP mod	B2AR arrestin	Mito fusion yeast
COc1cc2c(cc1OC)CN(C(=O)CSC1=NCCS1)CC2	nt	nt	nt	-4.8%	nt	nt
CCc1ccc(NCc2cc3ccc(OC)cc3n(CC(=O)Nc3ccc(F)cc3F)c2=O)cc1	nt	nt	nt	-1.0%	nt	nt
CCOc1ccc(/C=N/NC(=O)c2ccccc2NC(=O)c2ccc(OC)cc2)cc1	?	-11.1%	-25.8	28.2µM*	2.5%	5.4%
Cc1noc(/C=C/c2cccnc2)c1[N+](=O)[O-]	-13.9%	7.94µM*	?	-0.6%	-0.2%	-39.0%
Cc1ccc(CNC(=O)CCN2C(=O)COc3ccc(C)cc32)cc1	nt	nt	nt	0.4%	nt	nt
CNc1oc(-c2ccccc2Cl)nc1C#N	1.0%	-6.9%	6.4	?	0.0%	2.8%
CNc1ccccc1C(=O)OC(C)C(=O)Nc1ccc(Cl)cn1 (configuration not stated)	-10.2%	-12.9%	17.1	25.1µM*	-0.9%	3.0%
COc1ccc(C2=NCCn3c2c2ccc(C(F)(F)F)cc2[n+]3[O-])cc1	-1.7%	3.7%	-99.1*	-1.5%	0.1%	2.0%
CCOc1ccc(CCNC(=O)c2cc(C)nc3c2c(C)nn3-c2cccc(F)c2)cc1	nt	nt	nt	4.8%	nt	nt
O=C(NCc1ccco1)c1c[nH]c2ccc(S(=O)(=O)N3CCOCC3)cc2c1=O	5.8%	4.1%	-6.1	31.6µM*	-2.1%	-3.1%
CCc1ccc2[nH]c(=O)c(CN(CCCN3CCOCC3)C(=O)Nc3ccccc3)cc2c1	3.6%	-6.6%	6.6	-6.8%	-0.3%	0.6%
O=C(Nc1ccccc1F)N(CCCN1CCOCC1)Cc1cc2cc3c(cc2[nH]c1=O)OCCO3	-0.4%	-7.4%	5.0	20µM*	0.0%	4.6%
CC[C@@H](C)[C@H]1O[C@]2(CC[C@H]1C)C[C@@H]1C[C@@H](CC=C(C)[C@@H](O[C@H]3C[C@H](OC)[C@@H](O[C@H]4C[C@H](OC)[C@@H](O)[C@H](C)O4)[C@H](C)O3)[C@@H](C)C=CC=C3CO[C@@H]4[C@H](O)C(C)=C[C@@H](C(=O)O1)[C@]34O)O2	nt	nt	nt	nt	nt	2.31µM*
COc1ccc(-c2nc(C#N)c(NCCc3ccccc3)o2)cc1OC	?	-6.6%	3.5	6.31µM*	-0.1%	11.1%
COCc1cc(=O)n2[nH]c(-c3cccc(Br)c3)cc2n1	?	-4.6%	-4.3	?	0.1%	-0.9%
O=C1C2C3C=CC(C3)C2C(=O)N1c1ccc(-c2nc3ccccc3o2)cc1 (configuration not stated)	nt	-0.4%	-8.8	6.31µM*	-0.5%	3.8%
CN1CCN(CCCNC(=O)Cn2c(-c3cccs3)cc3cc(Cl)ccc32)CC1	nt	nt	nt	31.6µM*	nt	nt
COCCNc1nc(-c2ccccc2F)c2sc(-c3ccccc3)cc2n1	nt	nt	nt	31.6µM*	nt	nt
O=C(Cn1cnnn1)Nc1ccccc1Cc1ccccc1	3.2%	1.8%	5.9	28.2µM*	-0.8%	0.9%
O=C(/C=C/Nc1ccccc1)c1ccc(Cl)cc1Cl	nt	10µM*	25.4	-0.7%	-0.5%	-3.8%
c1ccc(COc2ccc(OCCCCN3CCCC3)cc2)cc1	11.2µM*	-6.0%	-11.9	-1.1%	0.2%	-7.0%
COc1ccc(CCNC(=O)COC(=O)CCC(=O)c2cccs2)cc1OC	7.3%	-4.0%	-9.3	nt	0.0%	nt
